The supplement of paper PMC12282887
± gives the standard deviation of the averaged measurements.

Legend:
Test in all cases: promoter activity interaction Z-score (Lux/OD deviation from empty-vector control); higher = stronger promoter induction by the compound
[1] = system: E. coli BW25113 acrABp lux reporter
How it was run: (§1)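 Every compound was given at four 1:2 dilutions, in biological duplicates, to E. coli BW25113 carrying low-copy luxCDABE promoter reporters in wild-type or single-gene deletion backgrounds. Growth in 40 µl LB Lennox in 384-well plates at 37°C was followed by OD600 and luminescence readings every 30 min for 12 h, integrated over 0–8 h for wild type and 1–9 h for deletion strains, with wells below 10% of the median growth value excluded. Scores are Z-transformed residuals of growth-normalised luminescence fitted against a control.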

[2] = system: E. coli BW25113 marRABp lux reporter
How it was run: as §1

[3] = system: E. coli BW25113 micFp lux reporter
How it was run: as §1

[4] = system: E. coli BW25113 ompFp lux reporter
How it was run: as §1

[5] = system: E. coli BW25113 robp lux reporter
How it was run: as §1

[6] = system: E. coli BW25113 soxSp lux reporter
How it was run: as §1

[7] = system: E. coli BW25113 tolCp lux reporter
How it was run: as §1

[8] = 0.048 µg/ml, genetic background: wild type
[9] = 0.048 µg/ml, genetic background: ΔmarA
[10] = 0.048 µg/ml, genetic background: Δrob
[11] = 0.048 µg/ml, genetic background: ΔsoxS
[12] = 0.1 µg/ml, genetic background: wild type
[13] = 0.1 µg/ml, genetic background: ΔmarA
[14] = 0.1 µg/ml, genetic background: Δrob
[15] = 0.1 µg/ml, genetic background: ΔsoxS
[16] = 0.19 µg/ml, genetic background: wild type
[17] = 0.19 µg/ml, genetic background: ΔmarA
[18] = 0.19 µg/ml, genetic background: Δrob
[19] = 0.19 µg/ml, genetic background: ΔsoxS
[20] = 0.38 µg/ml, genetic background: wild type
[21] = 0.38 µg/ml, genetic background: ΔsoxS

CCC(C)CCCC(=O)N[C@@H](CCN)C(=O)N[C@H](C(=O)N[C@@H](CCN)C(=O)N[C@H]1CCNC(=O)[C@H]([C@@H](C)O)NC(=O)[C@H](CCN)NC(=O)[C@H](CCN)NC(=O)[C@H](CC(C)C)NC(=O)[C@@H](CC(C)C)NC(=O)[C@H](CCN)NC1=O)[C@@H](C)O (stereo not given in full) [Colistin]
promoter activity interaction Z-score [1, 8]: 0.00962 ± 0.11 | promoter activity interaction Z-score [1, 9]: -0.167 ± 0.31 | promoter activity interaction Z-score [1, 10]: 0.139 ± 0.096 | promoter activity interaction Z-score [1, 11]: 0.0289 ± 0.14 | promoter activity interaction Z-score [1, 12]: 0.308 ± 0.22 | promoter activity interaction Z-score [1, 13]: 0.524 ± 0.34 | promoter activity interaction Z-score [1, 14]: 0.0214 ± 0.021 | promoter activity interaction Z-score [1, 15]: -0.00861 ± 0.23 | promoter activity interaction Z-score [1, 16]: 0.246 ± 0.16 | promoter activity interaction Z-score [1, 17]: -0.482 ± 0.29 | promoter activity interaction Z-score [1, 18]: 0.192 ± 0.051 | promoter activity interaction Z-score [1, 19]: -0.0737 ± 0.12 | promoter activity interaction Z-score [1, 20]: 0.607 ± 0.1 | promoter activity interaction Z-score [1, 21]: 2.31 ± 2.5 | promoter activity interaction Z-score [2, 8]: -0.253 ± 0.2 | promoter activity interaction Z-score [2, 9]: -0.196 ± 0.055 | promoter activity interaction Z-score [2, 10]: 0.00109 ± 0.051 | promoter activity interaction Z-score [2, 11]: 0.178 ± 0.25 | promoter activity interaction Z-score [2, 12]: -0.233 ± 0.24 | promoter activity interaction Z-score [2, 13]: -0.108 ± 0.097 | promoter activity interaction Z-score [2, 14]: -0.0851 ± 0.097 | promoter activity interaction Z-score [2, 15]: 0.0244 ± 0.049 | promoter activity interaction Z-score [2, 16]: -0.154 ± 0.21 | promoter activity interaction Z-score [2, 17]: -0.0032 ± 0.049 | promoter activity interaction Z-score [2, 18]: 0.0892 ± 0.15 | promoter activity interaction Z-score [2, 19]: 0.023 ± 0.025 | promoter activity interaction Z-score [2, 20]: 1.21 ± 0.13 | promoter activity interaction Z-score [2, 21]: 1.22 | promoter activity interaction Z-score [3, 8]: -0.359 ± 0.049 | promoter activity interaction Z-score [3, 9]: 0.0434 ± 0.083 | promoter activity interaction Z-score [3, 10]: 0.0506 ± 0.077 | promoter activity interaction Z-score [3, 11]: -0.14 ± 0.12 | promoter activity interaction Z-score [3, 12]: -0.48 ± 0.39 | promoter activity interaction Z-score [3, 13]: -0.0509 ± 0.014 | promoter activity interaction Z-score [3, 14]: 0.0439 ± 0.063 | promoter activity interaction Z-score [3, 15]: -0.113 ± 0.06 | promoter activity interaction Z-score [3, 16]: -0.562 ± 0.18 | promoter activity interaction Z-score [3, 17]: -0.217 ± 0.25 | promoter activity interaction Z-score [3, 18]: -0.229 ± 0.24 | promoter activity interaction Z-score [3, 19]: -0.514 ± 0.082 | promoter activity interaction Z-score [3, 20]: -0.607 ± 0.2 | promoter activity interaction Z-score [4, 8]: -0.346 ± 0.26 | promoter activity interaction Z-score [4, 9]: -0.0916 ± 0.57 | promoter activity interaction Z-score [4, 10]: -0.0368 ± 0.43 | promoter activity interaction Z-score [4, 11]: 0.093 ± 0.28 | promoter activity interaction Z-score [4, 12]: -0.267 ± 0.43 | promoter activity interaction Z-score [4, 13]: 0.449 ± 0.06 | promoter activity interaction Z-score [4, 14]: 0.19 ± 0.37 | promoter activity interaction Z-score [4, 15]: 0.15 ± 0.24 | promoter activity interaction Z-score [4, 16]: 0.073 ± 0.018 | promoter activity interaction Z-score [4, 17]: 0.452 ± 0.48 | promoter activity interaction Z-score [4, 18]: -0.296 ± 0.74 | promoter activity interaction Z-score [4, 19]: -0.0443 ± 0.14 | promoter activity interaction Z-score [4, 20]: 0.0453 ± 0.83 | promoter activity interaction Z-score [4, 21]: 1.11 | promoter activity interaction Z-score [5, 8]: 0.161 ± 0.5 | promoter activity interaction Z-score [5, 9]: -0.748 ± 0.18 | promoter activity interaction Z-score [5, 10]: 0.308 ± 0.074 | promoter activity interaction Z-score [5, 11]: 0.602 ± 0.38 | promoter activity interaction Z-score [5, 12]: 0.156 ± 0.63 | promoter activity interaction Z-score [5, 13]: -0.00162 ± 0.4 | promoter activity interaction Z-score [5, 14]: -0.329 ± 0.5 | promoter activity interaction Z-score [5, 15]: 1.13 ± 0.73 | promoter activity interaction Z-score [5, 16]: 0.641 ± 1.4 | promoter activity interaction Z-score [5, 17]: -0.0677 ± 0.0062 | promoter activity interaction Z-score [5, 18]: -0.869 ± 0.76 | promoter activity interaction Z-score [5, 19]: -0.113 ± 0.049 | promoter activity interaction Z-score [5, 20]: -1.15 ± 0.17 | promoter activity interaction Z-score [5, 21]: -1.35 ± 0.85 | promoter activity interaction Z-score [6, 8]: -0.0522 ± 0.2 | promoter activity interaction Z-score [6, 9]: 0.182 ± 0.078 | promoter activity interaction Z-score [6, 10]: 0.268 ± 0.048 | promoter activity interaction Z-score [6, 11]: 0.235 ± 0.097 | promoter activity interaction Z-score [6, 12]: -0.219 ± 0.34 | promoter activity interaction Z-score [6, 13]: 0.306 ± 0.074 | promoter activity interaction Z-score [6, 14]: 0.144 ± 0.06 | promoter activity interaction Z-score [6, 15]: 0.368 ± 0.28 | promoter activity interaction Z-score [6, 16]: -0.09 ± 0.072 | promoter activity interaction Z-score [6, 17]: 0.135 ± 0.0049 | promoter activity interaction Z-score [6, 18]: -0.469 ± 0.47 | promoter activity interaction Z-score [6, 19]: 0.108 ± 0.33 | promoter activity interaction Z-score [6, 20]: -0.417 ± 0.57 | promoter activity interaction Z-score [6, 21]: -0.517 | promoter activity interaction Z-score [7, 8]: -0.508 ± 0.048 | promoter activity interaction Z-score [7, 9]: -0.536 ± 0.12 | promoter activity interaction Z-score [7, 10]: 0.211 ± 0.004 | promoter activity interaction Z-score [7, 11]: 0.982 ± 0.44 | promoter activity interaction Z-score [7, 12]: -0.675 ± 0.32 | promoter activity interaction Z-score [7, 13]: 0.378 ± 0.075 | promoter activity interaction Z-score [7, 14]: -0.935 ± 0.56
